Experimental data: PMC7862700, “An all-to-all approach to the identification of sequence-specific readers for epigenetic DNA modifications on cytosine”

Legend:
Assay in all cases: DAPPL (digital affinity profiling via proximity ligation, sequencing); 10 mM Tris-HCl pH 7.5, 50 mM NaCl, 1 mM DTT, 4% glycerol, room temperature, 30 min; GST-TFs on glutathione beads, 16-mer random dsDNA library, 0.1% formaldehyde crosslink after washing; high values mean tight binding
Conditions in all cases: protein: recombinant; tags: N-terminal GST; dsDNA, one strand shown
FLI1 = target: T1, FLI1 (Homo sapiens, UniProt Q01543 1-452)
T1 sequence: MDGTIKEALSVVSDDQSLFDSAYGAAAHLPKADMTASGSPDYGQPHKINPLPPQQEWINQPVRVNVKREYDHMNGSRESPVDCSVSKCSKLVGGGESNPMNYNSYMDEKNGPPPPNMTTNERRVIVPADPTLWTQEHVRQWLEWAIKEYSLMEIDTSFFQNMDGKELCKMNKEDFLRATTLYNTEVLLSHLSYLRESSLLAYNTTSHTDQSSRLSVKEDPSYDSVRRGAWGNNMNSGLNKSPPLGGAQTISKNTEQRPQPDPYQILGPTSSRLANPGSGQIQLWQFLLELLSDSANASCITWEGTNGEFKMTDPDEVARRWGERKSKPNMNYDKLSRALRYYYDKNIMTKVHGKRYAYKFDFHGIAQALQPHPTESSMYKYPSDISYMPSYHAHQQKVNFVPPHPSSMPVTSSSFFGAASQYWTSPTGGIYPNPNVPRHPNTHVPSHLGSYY
Summary of the method: (§1)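 Human transcription factors were made in yeast as GST fusions, captured on glutathione beads and barcoded with DNA. With a tag-only sample included, the pool was incubated with 200 nmole of a random double-stranded 16-mer DNA library in Tris/NaCl/DTT/glycerol buffer at room temperature for 30 min, then crosslinked with 0.1% formaldehyde after washing, ligated by proximity, amplified and sequenced. For binding signal, each hexamer's read frequency for a factor is divided by its frequency for the tag-only sample.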

ELK1 = target: T2, ELK1 (Homo sapiens, UniProt P19419 1-428)
T2 sequence: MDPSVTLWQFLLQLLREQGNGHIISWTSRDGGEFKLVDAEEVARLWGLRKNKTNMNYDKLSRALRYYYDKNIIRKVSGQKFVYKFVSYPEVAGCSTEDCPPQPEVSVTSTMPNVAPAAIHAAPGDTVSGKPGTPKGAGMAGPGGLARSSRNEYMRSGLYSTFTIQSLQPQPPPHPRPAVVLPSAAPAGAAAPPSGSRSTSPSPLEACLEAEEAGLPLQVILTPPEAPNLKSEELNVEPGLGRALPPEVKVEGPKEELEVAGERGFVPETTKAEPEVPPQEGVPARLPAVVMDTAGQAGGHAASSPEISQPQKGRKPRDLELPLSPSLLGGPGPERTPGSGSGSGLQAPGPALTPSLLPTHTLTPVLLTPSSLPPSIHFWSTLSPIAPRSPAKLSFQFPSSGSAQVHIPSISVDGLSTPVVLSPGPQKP
Summary of the method: as §1

GABPA = target: T3, GABPA (Homo sapiens, UniProt Q06546 1-454)
T3 sequence: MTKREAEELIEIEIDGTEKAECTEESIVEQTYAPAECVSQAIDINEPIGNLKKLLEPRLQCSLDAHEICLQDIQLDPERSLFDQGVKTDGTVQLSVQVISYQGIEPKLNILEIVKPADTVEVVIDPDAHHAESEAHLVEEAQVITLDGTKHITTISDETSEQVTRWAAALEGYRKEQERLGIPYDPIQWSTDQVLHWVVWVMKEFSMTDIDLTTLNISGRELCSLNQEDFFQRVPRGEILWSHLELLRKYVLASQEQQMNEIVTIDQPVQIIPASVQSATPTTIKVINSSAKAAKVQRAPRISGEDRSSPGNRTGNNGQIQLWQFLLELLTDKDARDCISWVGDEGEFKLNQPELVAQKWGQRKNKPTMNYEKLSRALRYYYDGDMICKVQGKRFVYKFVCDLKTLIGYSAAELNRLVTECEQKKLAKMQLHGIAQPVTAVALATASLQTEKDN
Summary of the method: as §1

ERG = target: T4, ERG (Homo sapiens, UniProt P11308 1-479)
T4 sequence: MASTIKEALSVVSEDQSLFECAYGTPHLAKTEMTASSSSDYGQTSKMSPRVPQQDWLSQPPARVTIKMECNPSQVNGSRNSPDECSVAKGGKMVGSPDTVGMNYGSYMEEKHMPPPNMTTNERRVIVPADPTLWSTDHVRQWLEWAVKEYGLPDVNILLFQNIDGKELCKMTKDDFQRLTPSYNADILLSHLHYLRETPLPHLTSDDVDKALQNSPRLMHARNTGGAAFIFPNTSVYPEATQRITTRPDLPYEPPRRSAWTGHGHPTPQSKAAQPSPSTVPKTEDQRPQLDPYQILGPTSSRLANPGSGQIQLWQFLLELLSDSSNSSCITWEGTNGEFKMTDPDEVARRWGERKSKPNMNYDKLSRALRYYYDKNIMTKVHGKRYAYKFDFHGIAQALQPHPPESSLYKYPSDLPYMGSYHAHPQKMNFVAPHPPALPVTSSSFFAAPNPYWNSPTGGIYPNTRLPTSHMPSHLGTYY
Summary of the method: as §1

ELF1 = ELF1 (Homo sapiens, UniProt P32519 1-619)
Sequence of ELF1 (P32519 whole entry): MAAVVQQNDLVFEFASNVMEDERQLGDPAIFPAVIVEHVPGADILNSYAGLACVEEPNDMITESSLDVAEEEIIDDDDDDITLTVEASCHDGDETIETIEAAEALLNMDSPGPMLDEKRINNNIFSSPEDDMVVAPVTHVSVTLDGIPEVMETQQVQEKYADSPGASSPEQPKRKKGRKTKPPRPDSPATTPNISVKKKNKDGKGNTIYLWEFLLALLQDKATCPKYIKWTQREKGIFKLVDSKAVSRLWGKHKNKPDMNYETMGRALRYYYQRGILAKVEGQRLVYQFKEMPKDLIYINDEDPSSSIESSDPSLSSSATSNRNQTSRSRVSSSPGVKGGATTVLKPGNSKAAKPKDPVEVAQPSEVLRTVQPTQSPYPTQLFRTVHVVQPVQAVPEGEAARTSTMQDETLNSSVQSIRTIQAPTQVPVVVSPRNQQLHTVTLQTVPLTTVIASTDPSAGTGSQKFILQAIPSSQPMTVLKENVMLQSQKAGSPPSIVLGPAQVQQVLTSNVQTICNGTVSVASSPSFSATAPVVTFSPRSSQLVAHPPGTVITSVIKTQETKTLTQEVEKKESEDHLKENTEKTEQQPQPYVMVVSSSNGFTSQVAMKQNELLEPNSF
Summary of the method: as §1

EHF = target: T5, EHF (Homo sapiens, UniProt Q9NZC4 1-300)
T5 sequence: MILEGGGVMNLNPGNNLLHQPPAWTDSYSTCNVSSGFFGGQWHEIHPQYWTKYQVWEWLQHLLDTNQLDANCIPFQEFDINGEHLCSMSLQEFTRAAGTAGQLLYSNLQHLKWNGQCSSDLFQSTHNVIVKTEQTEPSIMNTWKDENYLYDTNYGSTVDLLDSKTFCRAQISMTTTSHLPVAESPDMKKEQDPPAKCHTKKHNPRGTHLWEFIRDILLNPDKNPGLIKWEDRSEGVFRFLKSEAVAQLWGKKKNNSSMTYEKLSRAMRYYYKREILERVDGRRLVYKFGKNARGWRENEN
Summary of the method: as §1

SPI1 = SPI1 (Homo sapiens, UniProt P17947 1-270)
Summary of the method: as §1

SPIB = SPIB (Homo sapiens, UniProt Q01892 1-262)
Sequence of SPIB (Q01892 whole entry): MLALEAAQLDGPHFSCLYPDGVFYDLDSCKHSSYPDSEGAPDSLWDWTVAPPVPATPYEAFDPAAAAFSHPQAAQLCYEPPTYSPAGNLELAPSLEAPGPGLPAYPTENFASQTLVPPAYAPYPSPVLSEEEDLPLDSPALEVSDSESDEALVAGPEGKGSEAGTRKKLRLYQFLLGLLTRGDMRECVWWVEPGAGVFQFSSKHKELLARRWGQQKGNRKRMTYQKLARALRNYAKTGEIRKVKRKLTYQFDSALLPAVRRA
Summary of the method: as §1

ELK3 = target: T6, ELK3 (Homo sapiens, UniProt P41970 1-407)
T6 sequence: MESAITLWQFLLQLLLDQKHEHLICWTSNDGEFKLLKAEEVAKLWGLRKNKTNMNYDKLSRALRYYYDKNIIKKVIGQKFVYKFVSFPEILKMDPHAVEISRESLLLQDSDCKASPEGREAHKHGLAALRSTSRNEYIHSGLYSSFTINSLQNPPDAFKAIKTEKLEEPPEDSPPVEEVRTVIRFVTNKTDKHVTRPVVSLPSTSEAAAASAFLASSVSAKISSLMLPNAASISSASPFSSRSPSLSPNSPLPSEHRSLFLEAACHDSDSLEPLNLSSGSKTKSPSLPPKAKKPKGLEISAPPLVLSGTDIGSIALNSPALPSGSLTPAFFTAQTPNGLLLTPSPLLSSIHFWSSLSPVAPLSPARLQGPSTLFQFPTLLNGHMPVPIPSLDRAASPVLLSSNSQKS
Summary of the method: as §1

Row | Sequence | binding signal (FLI1) | binding signal (ELK1) | binding signal (GABPA) | binding signal (ERG) | binding signal (ELF1) | binding signal (EHF) | binding signal (SPI1) | binding signal (SPIB) | binding signal (ELK3)
1 | TAAAAG | 1.12 fold enrichment (6-mer frequency, TF over GST control) | 1.18 fold enrichment (6-mer frequency, TF over GST control) | 1.24 fold enrichment (6-mer frequency, TF over GST control) | 1.1 fold enrichment (6-mer frequency, TF over GST control) | 1.12 fold enrichment (6-mer frequency, TF over GST control) | 1.16 fold enrichment (6-mer frequency, TF over GST control) | 1.31 fold enrichment (6-mer frequency, TF over GST control) | 1.18 fold enrichment (6-mer frequency, TF over GST control) | 1.15 fold enrichment (6-mer frequency, TF over GST control)
2 | AACCTT | 1.3 fold enrichment (6-mer frequency, TF over GST control) | 1.25 fold enrichment (6-mer frequency, TF over GST control) | 1.25 fold enrichment (6-mer frequency, TF over GST control) | 1.26 fold enrichment (6-mer frequency, TF over GST control) | 1.33 fold enrichment (6-mer frequency, TF over GST control) | 1.33 fold enrichment (6-mer frequency, TF over GST control) | 1.26 fold enrichment (6-mer frequency, TF over GST control) | 1.34 fold enrichment (6-mer frequency, TF over GST control) | 1.33 fold enrichment (6-mer frequency, TF over GST control)
3 | TCCCCC | 1.59 fold enrichment (6-mer frequency, TF over GST control) | 1.54 fold enrichment (6-mer frequency, TF over GST control) | 1.44 fold enrichment (6-mer frequency, TF over GST control) | 1.48 fold enrichment (6-mer frequency, TF over GST control) | 1.58 fold enrichment (6-mer frequency, TF over GST control) | 1.52 fold enrichment (6-mer frequency, TF over GST control) | 1.46 fold enrichment (6-mer frequency, TF over GST control) | 1.53 fold enrichment (6-mer frequency, TF over GST control) | 1.27 fold enrichment (6-mer frequency, TF over GST control)
4 | CTACTA | 1.32 fold enrichment (6-mer frequency, TF over GST control) | 1.36 fold enrichment (6-mer frequency, TF over GST control) | 1.34 fold enrichment (6-mer frequency, TF over GST control) | 1.24 fold enrichment (6-mer frequency, TF over GST control) | 1.39 fold enrichment (6-mer frequency, TF over GST control) | 1.33 fold enrichment (6-mer frequency, TF over GST control) | 1.32 fold enrichment (6-mer frequency, TF over GST control) | 1.3 fold enrichment (6-mer frequency, TF over GST control) | 1.37 fold enrichment (6-mer frequency, TF over GST control)
5 | CTAAGA | 1.21 fold enrichment (6-mer frequency, TF over GST control) | 1.22 fold enrichment (6-mer frequency, TF over GST control) | 1.16 fold enrichment (6-mer frequency, TF over GST control) | 1.17 fold enrichment (6-mer frequency, TF over GST control) | 1.18 fold enrichment (6-mer frequency, TF over GST control) | 1.26 fold enrichment (6-mer frequency, TF over GST control) | 1.15 fold enrichment (6-mer frequency, TF over GST control) | 1.24 fold enrichment (6-mer frequency, TF over GST control) | 1.18 fold enrichment (6-mer frequency, TF over GST control)
6 | CTGCAT | 1.42 fold enrichment (6-mer frequency, TF over GST control) | 1.51 fold enrichment (6-mer frequency, TF over GST control) | 1.41 fold enrichment (6-mer frequency, TF over GST control) | 1.41 fold enrichment (6-mer frequency, TF over GST control) | 1.47 fold enrichment (6-mer frequency, TF over GST control) | 1.47 fold enrichment (6-mer frequency, TF over GST control) | 1.42 fold enrichment (6-mer frequency, TF over GST control) | 1.65 fold enrichment (6-mer frequency, TF over GST control) | 1.39 fold enrichment (6-mer frequency, TF over GST control)
7 | ATTGCG | 1.33 fold enrichment (6-mer frequency, TF over GST control) | 1.06 fold enrichment (6-mer frequency, TF over GST control) | 1.3 fold enrichment (6-mer frequency, TF over GST control) | 1.16 fold enrichment (6-mer frequency, TF over GST control) | 1.27 fold enrichment (6-mer frequency, TF over GST control) | 1.28 fold enrichment (6-mer frequency, TF over GST control) | 1.44 fold enrichment (6-mer frequency, TF over GST control) | 1.1 fold enrichment (6-mer frequency, TF over GST control) | 1.27 fold enrichment (6-mer frequency, TF over GST control)
